Screening results deposited in PubChem by National Center for Advancing Translational Sciences (NCATS).
Glioma ERSR ind = qHTS for Inducers of the Endoplasmic Reticulum Stress Response (ERSR) in Human Glioma: qHTS; U87-MG GRP78 promoter luciferase reporter, 16 h; Potency, µM, for inactives: at the top dose activation, hits mostly activators; 420,000 tested, 0.02% active; AID 602332, 2012; active = well fitted activation curve with a large enough effect; note: potency is the fitted concentration of half-maximal effect; series mostly up to about 76 µM; % of control where 0% means no effect; nearly all actives have a fitted effect of over 35% in size
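Stably transfected U87-MG glioma cells carrying a GRP78-based luciferase sensor; 16 h compound incubation. Luminescence end-point read 10 min after Bright-Glo addition at room temperature.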
TRHR enhancer = qHTS for Small Molecule Agonists and Allosteric Enhancers of Human TRH Receptor: Primary Screen for Enhancers; Thyrotropin-releasing hormone receptor (Homo sapiens), P34981; TRHR cells, fluo-8 calcium fluorescence, EC20 TRH enhancement; enhancement, % at 2 µM; 360,000 tested, 0.66% active; AID 493056, 2011; in the data active = enhancement above about 30%; note: 0% is about no effect
Target sequence (P34981 whole entry, looked up): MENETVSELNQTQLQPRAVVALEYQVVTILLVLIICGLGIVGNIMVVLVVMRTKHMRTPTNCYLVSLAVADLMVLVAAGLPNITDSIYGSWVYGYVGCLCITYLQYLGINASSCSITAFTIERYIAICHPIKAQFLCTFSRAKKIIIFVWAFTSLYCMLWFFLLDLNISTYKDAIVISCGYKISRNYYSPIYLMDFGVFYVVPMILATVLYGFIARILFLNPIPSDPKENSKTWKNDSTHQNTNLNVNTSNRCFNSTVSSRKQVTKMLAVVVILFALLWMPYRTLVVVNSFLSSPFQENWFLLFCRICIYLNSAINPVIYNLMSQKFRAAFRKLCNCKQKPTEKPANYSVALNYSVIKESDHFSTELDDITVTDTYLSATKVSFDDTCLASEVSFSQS
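TRHR-expressing cells loaded with fluo-8 calcium dye were read kinetically (ex 480/em 530) during compound addition, then stimulated with an EC20 of TRH (10 nM final). Enhancement of the Gq-mediated intracellular calcium response was scored.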
TRHR agonist = qHTS for Small Molecule Agonists and Allosteric Enhancers of Human TRH Receptor: Primary Screen for Agonists; Thyrotropin-releasing hormone receptor (Homo sapiens), P34981; TRHR cells, calcium flux fluo-8, FDSS agonist mode; activation, % at 2 µM; 360,000 tested, 0.18% active; note: 0% is about no effect
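Read-out: compound-evoked intracellular calcium rise in TRHR cells, fluo-8 dye, kinetic FDSS fluorescence at 1 s/cycle following a 10-cycle baseline. Cells cultured overnight before dye loading (30 min–1.5 h, RT).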
D1 potentiator = Potentiators of Human D1 Dopamine Receptor: qHTS. D(1A) dopamine receptor (Homo sapiens), P21728. HEK293 TREx D1 cells, calcium flux, dopamine EC20 potentiation. potentiation, % at 10 µM. 360,000 tested, 0.036% active. AID 504651, 2011; in the data active = potentiation above about 30%; note: 0% is about no effect
D1 ag = Allosteric Agonists of the Human D1 Dopamine Receptor: qHTS | D(1A) dopamine receptor (Homo sapiens), P21728 | HEK293 T-REx D1 cells, calcium flux, agonist mode | activation, % at 2 µM | 360,000 tested, 1% active; note: 0% is about no effect
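Inducible HEK293 T-REx D1 cells, force-coupled to calcium signalling, were plated at 4000 cells/well with tetracycline and held overnight at 30 C. After no-wash calcium dye loading, compound-evoked calcium rise over 180 s flagged agonists.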
D1 antagonist = Antagonist of Human D 1 Dopamine Receptor: qHTS; D(1A) dopamine receptor (Homo sapiens), P21728; HEK293 TREx D1 cells, calcium flux, dopamine EC80; stronger effect = lower value; activity change, negative = inhibition, % at 10 µM; AID 504652, 2011; 360,000 tested, 3.2% active; in the data active = activity change below about -30%; note: % is set by controls: 0 for no effect and ±100 for the full control effect
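Kinetic fluorescence of a calcium dye serves as the read-out. D1-expressing Hek293 Trex cells, induced overnight at 30 C, are exposed to compound for 180 s before an EC80 dopamine addition, then read 180 s further.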
Numbers without * were called inactive. This is a sample that favours compounds with a hit; in the whole collection about 4% have one here. Cut-off read from the data, not from the text of the source, unless noted: active = activation above about 30%; inactive = the rest.

What do the screens show for `O=C(Oc1cc(=O)oc2c1c(=O)n1c3c(cccc23)CC1)c1ccc(F)cc1`?
Glioma ERSR ind: -1.1%; TRHR enhancer: -2.7; TRHR agonist: 0.5; D1 potentiator: -3.1; D1 ag: -0.6; D1 antagonist: -44.6*

How did CC1(C(=O)NS(=O)(=O)c2ccccc2Cl)CCN1C(=O)c1ccccc1 (configuration not stated) do in these assays?
Glioma ERSR ind: -2.2%

What do the screens show for `S=C(NCc1ccco1)N1CCN(c2ccc(Cl)cc2)CC1`?
Glioma ERSR ind: -0.4%; TRHR enhancer: 40.0*; TRHR agonist: -2.2; D1 potentiator: -6.2; D1 ag: 3.7; D1 antagonist: -12.7

How did CCOC(=O)c1sc2nc(C)nc(Nc3ccc(OC)cc3)c2c1C do in these assays?
Glioma ERSR ind: -4.1%; TRHR enhancer: -1.2; TRHR agonist: -0.6; D1 potentiator: -0.7; D1 ag: 2.3; D1 antagonist: -30.2*

What do the screens show for `CCc1ccc(CN2CCC(n3nccc3NC(=O)c3cccc(F)c3)CC2)cc1`?
Glioma ERSR ind: -4.8%; TRHR enhancer: 6.2; TRHR agonist: 1.0; D1 potentiator: 14.8; D1 ag: 6.2; D1 antagonist: 0.1

What do the screens show for `COc1cc(C(c2nnnn2C2CCCC2)N2CCc3ccccc3C2)ccc1O` (configuration not stated)?
Glioma ERSR ind: 0.3%; TRHR enhancer: 3.1; TRHR agonist: -0.2; D1 potentiator: -0.9; D1 ag: -0.3; D1 antagonist: 2.5

Results for O=C(Nc1ccnn1C1CCN(Cc2ccc3nonc3c2)CC1)c1cccc(F)c1 ?
Glioma ERSR ind: -2.3%; TRHR enhancer: 2.5; TRHR agonist: 0.6; D1 potentiator: 0.6; D1 ag: 7.8; D1 antagonist: -38.7*

How did CN(C)S(=O)(=O)N1CCC(Oc2ccc(C(=O)N3CCCCCCC3)cc2)CC1 do in these assays?
Glioma ERSR ind: 1.4%; TRHR enhancer: 12.5; TRHR agonist: 0.3; D1 potentiator: -7.6; D1 ag: 22.7; D1 antagonist: -34.9*

What do the screens show for `Cc1c(C(=O)N2CC3CCC2C3)sc2ncnc(NCCc3ccccn3)c12` (configuration not stated)?
Glioma ERSR ind: -4.6%

How did CC(NC(=O)C1CCC(CNS(=O)(=O)c2ccccc2)CC1)c1ccccc1 (configuration not stated) do in these assays?
Glioma ERSR ind: -3.6%; TRHR enhancer: 6.2; TRHR agonist: 1.2; D1 potentiator: -7.5; D1 ag: 11.1; D1 antagonist: -40.6*

How did CCN1C(=O)[C@H]2[C@H]3[C@H](O)[C@H](O)C/C(=N/NC(=O)OCc4ccccc4)[C@H]3CC[C@@H]2C1=O do in these assays?
Glioma ERSR ind: 0.9%

Results for O=C1N[C@@H]2[C@H](CCCCC(=O)Oc3ccc([N+](=O)[O-])cc3)SC[C@H]2N1 ?
Glioma ERSR ind: -5.9%

How did O=S(=O)(NCCc1cn(S(=O)(=O)c2ccccc2)c2ccccc12)c1ccccc1 do in these assays?
Glioma ERSR ind: -1.8%; TRHR enhancer: 3.1; TRHR agonist: 1.0; D1 potentiator: -2.4; D1 ag: 2.0; D1 antagonist: 9.7

Results for Cc1csc2nc(COC(=O)COc3ccccc3F)cc(=O)n12 ?
Glioma ERSR ind: -2.3%; TRHR enhancer: 3.1; TRHR agonist: 0.1; D1 potentiator: -4.0; D1 ag: 5.0; D1 antagonist: -46.4*

What do the screens show for `CC(C)(C)n1ncc2c(=O)n(Cc3c(F)ccc(Cl)c3Cl)cnc21`?
Glioma ERSR ind: -1.9%

How did CC(=NO)c1ccc2c(c1)Cc1cc([N+](=O)[O-])ccc1-2 do in these assays?
Glioma ERSR ind: 5.3%
